Sampled rows, rich in hits. Any-hit rate of the full collection: about 1.5%.
PI5P4K alpha inh: qHTS for Inhibitors of phosphatidylinositol 5-phosphate 4-kinase (PI5P4K); 330,000 compounds, 1.2% hits; max response, %; PI5P4Kalpha enzyme, ADP-Glo luminescence, 60 min; hits give low values; active means max response of -50% or lower; inconclusive means between -30% and -50%; inactive means -30% or higher; further: value at the top dose of about 77 µM; on the % scale 0 is the no-effect control and ±100 the full control effect
Target sequence (P48426 whole entry, looked up): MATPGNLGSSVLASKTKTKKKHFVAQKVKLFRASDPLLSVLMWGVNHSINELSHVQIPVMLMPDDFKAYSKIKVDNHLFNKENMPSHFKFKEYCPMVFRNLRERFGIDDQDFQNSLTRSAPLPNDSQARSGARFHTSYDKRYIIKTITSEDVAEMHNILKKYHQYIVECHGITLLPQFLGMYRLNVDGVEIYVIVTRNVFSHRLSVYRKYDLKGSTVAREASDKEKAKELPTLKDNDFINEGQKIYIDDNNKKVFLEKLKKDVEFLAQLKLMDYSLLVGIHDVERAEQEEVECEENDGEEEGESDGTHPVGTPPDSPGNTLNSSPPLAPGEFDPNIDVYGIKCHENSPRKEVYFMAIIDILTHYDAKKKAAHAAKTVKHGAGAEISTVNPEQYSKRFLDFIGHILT
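Single end-point luminescence (ADP-Glo) quantified ADP from PI5P4Kalpha turnover; ATP 5 microM final, 1 h at RT, 0.1% CHAPS and 0.28 mM EGTA in HEPES pH 7.4.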
RECQ1 inh-1: qHTS Assay for Inhibitors of RecQ-Like Dna Helicase 1 (RECQ1) | ATP-dependent DNA helicase Q1 (Homo sapiens), P46063 | RECQ1 DNA unwinding, red fluorescence kinetic read | Potency, µM (titrated, usually from 57.3 µM), inactives show at the top dose activity, negative = inhibition, most hits filed as inhibitors | 240,000 compounds, 0.54% hits | AID 2549, 2010;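 further: potency means the concentration at half of the fitted maximal effect; plate controls were vehicle for no effect and no enzyme for full effect; nearly all actives have a fitted effect of over 30% in size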
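RECQ1T1 50 nM; forked duplex (20 bp + 30-nt ss tails) 200 nM, ATP 2 mM final; pH 8.0, 2 mM MgCl2, 2.5 ug/ml poly(dI-dC); 15 min compound preincubation; discontinuous kinetic read over 2 h at RT.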
APE1 inh-1: qHTS Assay for Inhibitors of the Human Apurinic/apyrimidinic Endonuclease 1 (APE1); DNA repair nuclease/redox regulator APEX1 (Homo sapiens), P27695; recombinant APE1, TAMRA/BHQ-2 abasic DNA cleavage fluorescence; Potency, µM (top dose mostly 65.8 µM), for inactives: at the top dose activity change, negative = inhibition, actives largely listed as inhibitors; 350,000 compounds, 0.35% hits; AID 2517, 2012;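 further: potency means the concentration at half of the fitted maximal effect; plate controls were vehicle for no effect and reference inhibitor for full effect; nearly all actives have a fitted effect of over 55% in size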
Target sequence (P27695 whole entry, looked up): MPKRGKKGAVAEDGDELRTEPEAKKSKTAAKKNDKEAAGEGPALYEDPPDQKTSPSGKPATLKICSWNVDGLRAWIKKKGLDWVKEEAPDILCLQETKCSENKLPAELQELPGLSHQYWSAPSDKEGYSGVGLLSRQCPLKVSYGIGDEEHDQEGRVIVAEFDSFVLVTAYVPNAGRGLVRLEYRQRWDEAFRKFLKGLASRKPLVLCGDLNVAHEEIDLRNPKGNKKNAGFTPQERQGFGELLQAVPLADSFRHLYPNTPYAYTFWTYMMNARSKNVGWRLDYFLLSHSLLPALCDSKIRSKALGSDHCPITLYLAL
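Enzyme (0.75 nM final) and test compound are incubated 15 min at room temperature before adding 50 nM quenched THF abasic-site duplex. Cleavage dequenches TAMRA, followed at 525/598 nm over three reads one minute apart.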
WRN helicase inh-1: qHTS for Inhibitors of WRN Helicase; Bifunctional 3'-5' exonuclease/ATP-dependent helicase WRN (Homo sapiens), Q14191; WRN helicase unwinding, fluorescent forked duplex, kinetic; Potency, µM (highest dose often 114 µM), inactives show at the highest dose activity change, negative = inhibition, most hits filed as inhibitors; 360,000 compounds, 0.46% hits; AID 651768, 2012; further: potency means the concentration at half of the fitted maximal effect; on the % scale 0 is the no-effect control and ±100 the full control effect; nearly all actives have a fitted effect of over 55% in size
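Screening of the MLSMR collection measured strand separation of a quenched forked DNA duplex (100 nM) by 20 nM WRN with 2 mM ATP, all final. Compounds were preincubated with enzyme 15 min at room temperature.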
FEN1 inh-1: qHTS Assay for the Inhibitors of Human Flap endonuclease 1 (FEN1); P39748; 390,000 compounds, 0.35% hits; Recombinant FEN1 flap cleavage, fluorescence, 15 min; Potency, µM (highest dose often 114 µM), inactives show top-dose activity change, negative = inhibition, usual class: inhibitors; further: potency means the concentration at half of the fitted maximal effect; on the % scale 0 is the no-effect control and ±100 the full control effect; nearly all actives have a fitted effect of over 65% in size
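In this screen, 50 nM flap DNA substrate was added to 10 nM FEN1 pretreated with compound for 15 min at room temperature; cleavage was followed with reads at 0 and 15 min, and Hill fitting gave concentration–response parameters.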
BLM helicase inh-1: qHTS Assay for Inhibitors of Bloom's syndrome helicase (BLM). RecQ-like DNA helicase BLM (Homo sapiens), P54132. recombinant BLM DNA unwinding, fluorescence dequenching. Potency, µM (doses to about 56.1 µM), for the others: at the top dose activity change, negative = inhibition, actives largely listed as inhibitors. 350,000 compounds, 0.2% hits. AID 2528, 2010;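 further: potency means the concentration at half of the fitted maximal effect; plate controls were vehicle for no effect and no enzyme for full effect; nearly all actives have a fitted effect of over 35% in size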
DNA dye displace: Counterscreen for APE1 Inhibitors: Fluorescent Dye Displacement Assay | 480 compounds, 7% hits | shares compounds with APE1 inh-1 | DNA fluorescent dye displacement counterscreen, fluorescence | Potency, µM (series often up to 28.5 µM), inactives show top-dose activity change, negative = inhibition, hits mostly inhibitors | AID 2564, 2010;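 further: loss of thiazole orange fluorescence as the dye is displaced from duplex DNA; potency means the concentration at half of the fitted maximal effect; 0% = ThO with dsDNA and no compound and -100% = ThO without dsDNA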
Endo IV inh: Counterscreen for APE1 Inhibitors: qHTS Assay for Inhibitors of Endonuclease IV; Potency, µM (doses to about 27.1 µM), for the others: top-dose activity change, negative = inhibition, usual class: inhibitors; shares compounds with APE1 inh-1; E. coli Endo IV, fluorogenic AP-site DNA cleavage; 560 compounds, 4% hits;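 further: potency means the concentration at half of the fitted maximal effect; plate controls were uninhibited enzyme wells for no effect and no enzyme buffer wells for full effect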
APE1 inh-2: Confirmation qHTS Assay for Inhibitors of the Human Apurinic/apyrimidinic Endonuclease 1 (APE1). purified APE1, fluorogenic abasic-site DNA cleavage. AID 2572, 2010. 750 compounds, 44% hits. Potency, µM (series often up to 57.1 µM), for the others: at the highest dose activity change, negative = inhibition, most hits filed as inhibitors. shares compounds with APE1 inh-1; further: potency means the concentration at half of the fitted maximal effect; on the % scale 0 is the no-effect control and ±100 the full control effect; nearly all actives have a fitted effect of over 30% in size
APE1 FP: qHTS FP-Based Assay for Inhibitors of the Human Apurinic/apyrimidinic Endonuclease 1 (APE1). shares compounds with APE1 inh-1. APE1 binding to TAMRA-labelled double-stranded DNA, fluorescence polarization displacement. Potency, µM (titrated, usually from 28.5 µM), for inactives: top-dose activity, negative = inhibition, usual class: inhibitors. 480 compounds, 7% hits; further: potency means the concentration at half of the fitted maximal effect; on the % scale 0 is the no-effect control and ±100 the full control effect
RECQ1 inh-2: Confirmation qHTS Assay for Inhibitors of RecQ-Like Dna Helicase 1 (RECQ1) - Round 2 Cherry Picks; recombinant RECQ1 DNA unwinding, red fluorescence; 1,100 compounds, 15% hits; shares compounds with RECQ1 inh-1; Potency, µM (series often up to 119 µM), for the others: at the highest dose activity, negative = inhibition, most hits filed as inhibitors; further: potency means the concentration at half of the fitted maximal effect; on the % scale 0 is the no-effect control and ±100 the full control effect; nearly all actives have a fitted effect of over 50% in size
FEN1 inh-2: qHTS Assay for the Inhibitors of FEN1: Confirmatory Assay for Cherry-picked Compounds | shares compounds with FEN1 inh-1 | FEN1 flap cleavage, TAMRA/BHQ2 fluorogenic DNA substrate | Potency, µM, hits mostly inhibitors | 880 compounds, 79% hits | AID 720498, 2013; further: potency means the concentration at half of the fitted maximal effect; nearly all actives have a fitted effect of over 60% in size
WRN helicase inh-2: qHTS for Inhibitors of WRN Helicase: Confirmatory Assay for Cherry-picked Compounds; shares compounds with WRN helicase inh-1; WRN helicase DNA unwinding, fluorescence kinetic; Potency, µM (doses to about 57.1 µM), for the others: at the top dose activity, negative = inhibition, usual class: inhibitors; 610 compounds, 63% hits; AID 720497, 2013; further: potency means the concentration at half of the fitted maximal effect; nearly all actives have a fitted effect of over 65% in size
TO displacement: qHTS for Inhibitors of WRN Helicase: Thiazole Orange DNA Binding Counterscreen; shares compounds with WRN helicase inh-1; thiazole orange DNA binding displacement, fluorescence; Potency, µM (top dose mostly 57.1 µM), for the others: at the top dose activity change, negative = inhibition, actives largely listed as inhibitors; 610 compounds, 10% hits; AID 720499, 2013;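 further: drop in dye fluorescence marks compound binding to DNA; potency means the concentration at half of the fitted maximal effect; on the % scale 0 is the no-effect control and ±100 the full control effect; nearly all actives have a fitted effect of over 60% in size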
BLM helicase inh-2: qHTS for Inhibitors of WRN Helicase: BLM Helicase Counterscreen for WRN Inhibitors; shares compounds with WRN helicase inh-1; Recombinant BLM helicase DNA unwinding, red fluorescence; Potency, µM (series often up to 57.1 µM), for inactives: at the highest dose activity change, negative = inhibition, actives largely listed as inhibitors; 610 compounds, 60% hits; further: potency means the concentration at half of the fitted maximal effect; nearly all actives have a fitted effect of over 60% in size
* = called active by the depositor; i = inactive; ? = inconclusive; · = no result shown; [ ] = dose if it differs, or a comment. Unless noted, the call rests on the fitted dose curve; in most records, active means well fitted curve in the direction sought with a large enough effect; inconclusive means small, poorly fitted or top-dose-only effect, or another doubt; inactive means no such curve, though single readings can be large; an effect the other way counts as inactive or inconclusive.

SMILES	PI5P4K alpha inh	RECQ1 inh-1	APE1 inh-1	WRN helicase inh-1	FEN1 inh-1	BLM helicase inh-1	DNA dye displace	Endo IV inh	APE1 inh-2	APE1 FP	FEN1 inh-2	others
CCOC(=O)c1c(NS(=O)(=O)Cc2ccccc2)sc2c1CCCC2	·	-10.1%	11.6%	-13.1%	-0.4%	-5.0%	·	·	·	·	·
Nc1ccc2c(c1Cl)C(=O)c1ccc(N)c(Cl)c1C2=O	-2.1	?	8.91µM*	-26.5%[11.6 µM]	?	14.1µM*	6.31µM*	?	14.1µM*	?	?	RECQ1 inh-2=?
COc1ccccc1/C=c1\sc2nc(-c3ccco3)nn2c1=O	-69.2*	?	?	39.8µM*	50.1µM*	-29.1%	-7.1%	-0.6%	5.01µM*	?	?	RECQ1 inh-2=?
Cc1cc(C)c(S(=O)(=O)/N=C2\C=C(NS(=O)(=O)c3ccccc3)C(=O)c3ccccc32)c(C)c1	-22.5	·	-20.1%	-9.2%	3.9%	-11.8%	·	·	·	·	·
Cc1ccc(S(=O)(=O)N2CCN(c3ccnc(-c4cccs4)n3)CC2)cc1	·	·	·	·	-8.4%	·	·	·	·	·	·
CN(C)[C@H]1C(=O)C(C(=O)NCN2CCCC2)=C(O)[C@]2(O)C(=O)C3=C(O)c4c(O)cccc4[C@@](C)(O)[C@H]3C[C@@H]12	·	-21.5%[25.9 µM]	·	·	·	-13.4%[21.4 µM]	5.2%	-8.9%	-10.9%[24.4 µM]	?	·
Cc1cc(O)c(Oc2cc(C)cc(O)c2O)c(O)c1	?	12.6µM*	10µM*	28.2µM*	50.1µM*	-4.0%	5.0%	77.3%	?	5.5%	·	RECQ1 inh-2=?;WRN helicase inh-2=19.2µM*;TO displacement=-6.6%;BLM helicase inh-2=21.5µM*
CC1(C)CC2CC(C)(CN2C(=O)COC(=O)c2cc(Cl)cc(Cl)c2N)C1 (configuration not stated)	·	-8.7%	32.2%	-15.4%	-17.9%	-5.2%	·	·	·	·	·
Cc1cc(C)c(C#N)c(SCC(=O)c2cccs2)n1	-1.8	i	?	-22.3%	-8.2%	-11.6%	·	·	-23.1%	·	·
O=C(CSc1n[nH]c(-c2ccccc2Cl)n1)N1CCN(c2ccc(F)cc2)CC1	·	·	·	·	-11.1%	-3.8%	·	·	·	·	·
CCOc1ccc(/C=c2\sc3nc(-c4ccco4)nn3c2=O)cc1OCC	-18.0	i	15.7%	?	0.8%	0.9%	·	·	·	·	·
O=C1c2ccccc2C(=O)c2c1ccc(O)c2O	-74.2*	?	?	?	7.94µM*	-18.5%	?	90.8%[57.1 µM]	?	-5.0%[57.1 µM]	7.57*
Cc1cc(NC(=O)Cc2cccs2)no1	·	25.1µM*	28.2µM*	?	56.2µM*	?	?	?	7.94µM*	-84.7%	?	RECQ1 inh-2=?;WRN helicase inh-2=8.57µM*;TO displacement=24.1µM*;BLM helicase inh-2=0.961µM*
CC1=C(C#N)c2nc(N)c(C#N)c(C)c2/C1=C\c1ccc(-c2ccccc2C(=O)O)o1	-72.2*	11.2µM*	25.1µM*	25.1µM*	39.8µM*	-8.9%	11.2µM*	15.0%	14.1µM*	12.6µM*	47.8*
COc1cc(C(=O)OCc2cc(=O)n3ccsc3n2)cc(OC)c1OC	·	·	·	·	-2.8%	-5.5%	·	·	·	·	·
O=C1c2cccc3c(Cl)ccc(c23)C(=O)N1O	·	-4.9%	?	?	0.501µM*	-0.7%	-5.0%	-2.1%	-18.5%[24.4 µM]	-102.4%	1.07*
CN=c1scc(C)n1/N=C/c1ccc(O)c(O)c1O	?	10µM*	7.08µM*	20µM*	79.4µM*	?	?	92.9%	14.1µM*	7.8%	33.8*
CCN(CC)CCNc1ccc(CO)c2sc3ccccc3c(=O)c12	6.7	-1.1%	?	-16.0%	31.6µM*	82.8%	7.94µM*	-13.9%[57.1 µM]	15.8µM*	-56.1%[57.1 µM]	33.8*
O=C(O)c1ccc(N2C(=O)c3cccc4c(C(=O)O)ccc(c34)C2=O)cc1	?	?	12.6µM*	50.1µM*	50.1µM*	-8.2%	-4.0%	5.4%	?	-95.2%	21.3*	RECQ1 inh-2=?
